Measured values taken from PubChem BioAssay (NCATS).
Inconclusive results are not listed. Activity calls are given as the source filed them. The call rests on the fitted dose curve; in most records, active means well fitted curve in the direction sought with a large enough effect; inconclusive means small, poorly fitted or top-dose-only effect, or another doubt; inactive means no such curve, though single readings can be large; an effect the other way counts as inactive or inconclusive.

Columns and labels:
[1] = qHTS of pediatric cancer cell lines to identify multiple opportunities for drug repurposing: Primary screen for BT-37 cells (AID 1347094); further: series mostly up to about 57 µM
Procedure, shortened: (§1)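 Viability was measured as metabolically active cells after 48 hours of treatment, read by CellTiter-Glo luminescence. Compounds were tested at multiple final concentrations, giving concentration-response curves.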

[2] = qHTS of pediatric cancer cell lines to identify multiple opportunities for drug repurposing: Primary screen for NB-EBc1 cells (AID 1347095)
Procedure, shortened: as §1

[3] = qHTS of pediatric cancer cell lines to identify multiple opportunities for drug repurposing: Primary screen for U-2 OS cells (AID 1347096); further: nearly all actives have a fitted effect of over 50% in size
Procedure, shortened: (§2)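 Cells (500-1,000/well) rested 5 h, then received compounds for 48 h; metabolically active cells were measured by CellTiter-Glo luminescence. Final concentrations spanned up to 46 µM (MIPE, 11-point) or 0.59 nM-46 µM (NPC, 8-point) in primary screens, 11-point in follow-ups.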

[4] = qHTS of pediatric cancer cell lines to identify multiple opportunities for drug repurposing: Primary screen for Saos-2 cells (AID 1347097); further: nearly all actives have a fitted effect of over 40% in size
Procedure, shortened: as §1

[5] = qHTS of pediatric cancer cell lines to identify multiple opportunities for drug repurposing: Primary screen for SK-N-SH cells (AID 1347098);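 further: DMSO served as neutral control and bortezomib at 2.3 µM as positive control; nearly all actives have a fitted effect of over 65% in size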
Procedure, shortened: as §2

[6] = qHTS of pediatric cancer cell lines to identify multiple opportunities for drug repurposing: Primary screen for NB1643 cells (AID 1347099); further: nearly all actives have a fitted effect of over 50% in size
Procedure, shortened: as §1

[7] = qHTS of pediatric cancer cell lines to identify multiple opportunities for drug repurposing: Primary screen for LAN-5 cells (AID 1347100)
Procedure, shortened: as §2

[8] = qHTS of pediatric cancer cell lines to identify multiple opportunities for drug repurposing: Primary screen for BT-12 cells (AID 1347101); further: nearly all actives have a fitted effect of over 25% in size
Procedure, shortened: as §2

[9] = qHTS of pediatric cancer cell lines to identify multiple opportunities for drug repurposing: Primary screen for Rh18 cells (AID 1347102); further: nearly all actives have a fitted effect of over 65% in size
Procedure, shortened: as §2

[10] = qHTS of pediatric cancer cell lines to identify multiple opportunities for drug repurposing: Primary screen for OHS-50 cells (AID 1347103); further: nearly all actives have a fitted effect of over 40% in size
Procedure, shortened: as §2

Measured: Potency

CCOC(=O)CC(SP(=S)(OC)OC)C(=O)OCC (stereo not given)
inactive: all assays above

COc1ccc2c3c1O[C@H]1[C@H](O)CC[C@H]4[C@@H](C2)N(C)CC[C@@]341
inactive: all assays above

C=CCC1([C@H](C)CCC)C(=O)NC(=O)NC1=O
not listed: [7]
inactive: all other assays above

CC(C)(N)Cc1ccccc1Cl
inactive: all assays above

COC(=O)[C@@H](N)CCCN/C(N)=N/[N+](=O)[O-]
inactive: all assays above

O=C(O)c1ccc(=O)[nH]c1
inactive: all assays above

COc1cc(CC(C)N)cc(OC)c1OC (stereo not given)
inactive: all assays above

COC1CC(=C(c2cccs2)c2cccs2)C[N+](C)(C)C1 (stereo not given)
not listed: [8]
inactive: all other assays above

C[C@H](N)C(=O)c1ccccc1
inactive: all assays above

C=C(C)[C@H]1CN[C@H](C(=O)O)[C@H]1CC(=O)O
not listed: [7]
inactive: all other assays above

CC(C)N(CCC(C(N)=O)(c1ccccc1)c1ccccn1)C(C)C (stereo not given)
inactive: all assays above

CNC(C)(C)Cc1ccccc1
inactive: all assays above

CCc1cc2c(s1)-n1c(C)nnc1CN=C2c1ccccc1Cl
not listed: [10]
inactive: all other assays above

Nc1ccc([As](=O)(O)O)cc1
inactive: all assays above

CCCOC(=O)c1cncn1C(C)c1ccccc1 (stereo not given)
inactive: all assays above

CCN(CCO)CCn1c(Cc2ccccc2)nc2c1c(=O)n(C)c(=O)n2C
inactive: all assays above

c1ccc(CN2CCNCC2)cc1
inactive: all assays above

C=CCN1C[C@H](C)N([C@H](c2ccc(C(=O)N(CC)CC)cc2)c2cccc(OC)c2)C[C@H]1C
inactive: all assays above

CC(C)(C)NCC(O)c1cc(Cl)c(N)c(C(F)(F)F)c1 (stereo not given)
not listed: [7]
inactive: all other assays above

CC(NC(C)(C)C)C(=O)c1cccc(Cl)c1 (stereo not given)
inactive: all assays above

COc1ccc2c(c1OC)C(=O)O[C@H]2[C@@H]1c2cc3c(cc2CCN1C)OCO3
inactive: all assays above

C[C@@H](N)[C@@H](O)c1ccccc1
inactive: all assays above

O=c1[nH]oc2c1CCNC2
inactive: all assays above
